Rows were chosen to be rich in hits. Some 19% of all compounds tested hit in one or more screens of this group.
TDP1 cell noCPT = qHTS for Inhibitors of human tyrosyl-DNA phosphodiesterase 1 (TDP1): qHTS in cells in absence of CPT | DT40 Tdp1-/- hTDP1 cells, no CPT, ATP luminescence, 48 h | Potency, µM (series often up to 46.2 µM), for inactives: top-dose activity change, negative = growth inhibition, usual class: inhibitors | 420,000 tested, 15% active; further: nearly all actives have a fitted effect of over 55% in size
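Growth of hTDP1-complemented DT40 Tdp1-knockout cells is measured by ATP luminescence after at least 48 hr compound exposure at 37 °C, with DMSO substituting for the 20 nM CPT used in the parallel screen.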
HT1080 IDH1KD tx = qHTS for induction of synthetic lethality in tumor cells producing 2HG: qHTS for the HT-1080-IDH1KD cell line | 360,000 tested, 2% active | Potency, µM (top dose mostly 46.1 µM), for inactives: at the top dose activity, negative = toxicity, hits mostly cytotoxic | HT-1080 IDH1 knockdown viability, ATP luminescence, 48 h;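 further: 0% = DMSO wells and -100% = cell-free medium wells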
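Knockdown cells (IDH1KD HT-1080) received compounds 2 h after plating at 750 cells/well and were kept 48 h at 37 °C in 5% FBS RPMI. A CellTiter-Glo luminescence read gave % activity for curve fitting.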
HT1080-NT tox = qHTS for induction of synthetic lethality in tumor cells producing 2HG: qHTS for the HT-1080-NT fibrosarcoma cell line. HT-1080-NT fibrosarcoma viability, CellTiter-Glo ATP luminescence, 48 h. Potency, µM (titrated, usually from 46.1 µM), for the others: at the top dose activity, negative = less viability, actives largely listed as cytotoxic. 360,000 tested, 1.6% active. AID 686970, 2013;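 further: NT is the 2HG producing partner of a matched IDH1 knockdown line; 0% = DMSO-treated cells and -100% = media-only wells without cells; nearly all actives have a fitted effect of over 55% in size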
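HT-1080-NT; 750 cells/well; 5% FBS RPMI; 48 h compound, 37 degrees C; CellTiter-Glo luminescence; curve fitting and curve-class assignment.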
KB-3-1 cytotox = qHTS assay for MDR1-selective chemotherapeutics: Primary screen using the parental adenocarcinoma cell KB-3-1 | KB-3-1 viability, CellTiter-Glo ATP luminescence, 72 h | Potency, µM (doses to about 46.1 µM), hits mostly cytotoxic | 400,000 tested, 1.4% active | AID 1347075, 2019; further: nearly all actives have a fitted effect of over 60% in size
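Luminescent ATP read-out (CellTiter-Glo) measures survival of drug-naive KB-3-1 cells after 72 h compound exposure at 37 °C. Titration series was screened from lowest to highest concentration, with DMSO vehicle plates as background controls.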
TDP1 cell CPT = qHTS for Inhibitors of human tyrosyl-DNA phosphodiesterase 1 (TDP1): qHTS in cells in presence of CPT; Potency, µM (titrated, usually from 46.2 µM), inactives show top-dose activity change, negative = growth inhibition, hits mostly inhibitors; AID 686979, 2013; chicken DT40 Tdp1-/-;hTDP1 cells + 20 nM CPT, ATP luminescence, 48 h; 420,000 tested, 12% active; further: nearly all actives have a fitted effect of over 55% in size
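Cell growth measured by CellTiter-Glo luminescence after a minimum 48 h, 37 C compound exposure with 20 nM CPT in Tdp1-knockout DT40 cells stably expressing hTDP1, seeded 400/well; qHTS titration format.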
KB-V1 MDR tox = qHTS assay for MDR1-selective chemotherapeutics: Primary screen using the drug-selected MDR subline cells KB-V1; KB-V1 MDR cells viability, CellTiter-Glo, 72 h; Potency, µM (doses to about 46.1 µM), most hits filed as cytotoxic; 400,000 tested, 3.4% active; AID 1347076, 2019; further: nearly all actives have a fitted effect of over 60% in size
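Readout: CellTiter-Glo luminescence, 10 min after addition. Cells: KB-V1 MDR subline, 72 h at 37 degrees C with compound. Analysis: corrected, normalized data fitted to concentration-effect curves.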
* marks the source's active call; other numbers are inactive results; i = inactive; ? = inconclusive; . = no result given. The call rests on the fitted dose curve; in most records, active means well fitted curve in the direction sought with a large enough effect; inconclusive means small, poorly fitted or top-dose-only effect, or another doubt; inactive means no such curve, though single readings can be large; an effect the other way counts as inactive or inconclusive. Unless noted, on the % scale 0 is the no-effect control and ±100 the full control effect; potency means the concentration at half of the fitted maximal effect.

SMILES	TDP1 cell noCPT	HT1080 IDH1KD tx	HT1080-NT tox	KB-3-1 cytotox	TDP1 cell CPT	KB-V1 MDR tox
Cc1ccccc1NS(=O)(=O)c1ccc(NS(=O)(=O)c2cccs2)cc1	26%	-10%	4%	?	6%	i
C=CCNC(=S)Nc1ccccc1-c1nnc2n1CCCCC2	-3%	12%	1%	i	2%	i
CCc1cccc(C)c1NC(=O)Cn1ccn(-c2ccc(F)cc2)c(=O)c1=O	7%	.	.	.	10%	.
CCOc1cc(N2CCOCC2)c(OCC)cc1NC(=O)[C@H](C)N1C(=O)C2CC=CCC2C1=O (stereo partly drawn)	12µM*	10%	9%	i	-3%	?
CCC(C)N(C(=O)CSc1nnc(C)n1C)C1CCS(=O)(=O)C1 (stereo not drawn)	-4%	11%	11%	i	14%	i
Oc1cccnc1Sc1cccc(C(F)(F)F)c1	?	-13%	-3%	i	-40%	i
CCOc1ccc(CNCCN2CCCC2)cc1	21µM*	-3%	-21%	i	?	?
Cc1cc(C)c2cc(C(=O)N3CCC(N4CCCCC4)CC3)[nH]c2c1	-1%	-29%	-15%	i	-16%	i
CNc1nc(Cl)nc2c1ncn2-c1ccccc1	-7%	-9%	-12%	15µM*	10%	6.5µM*
Cc1cccc(-n2cnc(C(=O)NNC(=S)Nc3ccc(Cl)cc3)c2)n1	12µM*	-23%	-22%	13µM*	7.3µM*	i
Cn1c(SCC(=O)O)nc2sc3c(c2c1=O)CCC3	-16%	-1%	-5%	i	-14%	?
COc1cc(NC(=O)CSc2nc(C3CC3)nc3ccccc23)cc(OC)c1	?	?	13µM*	i	-5%	i
COc1ccc(N2CCN(c3n[nH]c(N)n3)CC2)cc1	-29%	2%	15%	i	-12%	i
COc1cc(/C=N/NC(=O)CCn2cnc(-c3ccccc3)c2-c2ccccc2)ccc1O	18µM*	?	16µM*	i	?	i
O=C(c1ccc(Cl)c(Cl)c1)N1CCC(O)(CN2CCOCC2)CC1	1%	2%	-4%	i	7%	i
Cc1ccc(-c2csc3nnc(SCC(=O)Nc4nsc(-c5ccccc5)n4)n23)cc1	23µM*	?	?	i	21µM*	?
Cc1cccc(N2CCN(C(=O)c3ccc(N4CCCC4=O)cc3)CC2)c1C	23µM*	-1%	10%	?	12µM*	?
O=C(CCl)Nc1ccccc1Sc1ccccc1	?	-3%	-7%	i	?	i
COc1ccccc1CNS(=O)(=O)c1ccc(N2CCCCS2(=O)=O)cc1	23µM*	.	.	i	?	i
CC[n+]1c(/C=C/c2c[nH]c3ccccc23)ccc2cc(C)ccc21	1.2µM*	18µM*	29µM*	9.2µM*	1.2µM*	i
O=C(O)c1ccc(S(=O)(=O)c2ccc3c(c2)C(=O)N(c2ccc(Br)cc2)C3=O)cc1	-7%	8%	0%	i	1%	i
CN(C)c1ccc(/C=C/c2c(Cl)cnc3ccccc23)cc1	11µM*	.	.	?	11µM*	?
